# Shown are actives, neighbours in structure and some others; about 5.6% of the full set was active somewhere.
# ALR inh: inhibitors of human sulfhydryl oxidase ALR; P55789; purified ALR, DTT oxidation, H2O2 HRP-luminol luminescence; inhibition, % (test concentration not listed); 290,000 tested, 3.8% active;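 active = mean replicate inhibition above about 79%, with every replicate also reaching it, limit read from the data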
# Target sequence (P55789 whole entry, looked up): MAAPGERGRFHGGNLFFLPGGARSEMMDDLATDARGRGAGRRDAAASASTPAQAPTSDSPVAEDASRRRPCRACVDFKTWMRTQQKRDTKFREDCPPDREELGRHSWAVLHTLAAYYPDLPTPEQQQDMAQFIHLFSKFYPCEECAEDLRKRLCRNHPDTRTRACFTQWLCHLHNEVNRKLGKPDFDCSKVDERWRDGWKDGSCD
# PfG6PD inh: PfG6PD (Plasmodium falciparum) enzyme inhibition; PfGluPho enzyme, NADPH resazurin-diaphorase fluorescence; inhibition, % at 20 µM; 350,000 tested, 0.78% active;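 active = inhibition reaching at least a set limit at 20 µM in the primary screen, cut at about 59% in these data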;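 note: 0% = DMSO wells with substrate and 100% = DMSO wells lacking glucose-6-phosphate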
# PHOSPHO1 inh: inhibitors of human PHOSPHO1 phosphatase; inhibition, % at 13.3 µM; Q8TCT1; recombinant PHOSPHO1, absorbance phosphatase assay; 290,000 tested, 1.1% active; in the data active = inhibition above about 60%
# Target sequence (Q8TCT1 whole entry, looked up): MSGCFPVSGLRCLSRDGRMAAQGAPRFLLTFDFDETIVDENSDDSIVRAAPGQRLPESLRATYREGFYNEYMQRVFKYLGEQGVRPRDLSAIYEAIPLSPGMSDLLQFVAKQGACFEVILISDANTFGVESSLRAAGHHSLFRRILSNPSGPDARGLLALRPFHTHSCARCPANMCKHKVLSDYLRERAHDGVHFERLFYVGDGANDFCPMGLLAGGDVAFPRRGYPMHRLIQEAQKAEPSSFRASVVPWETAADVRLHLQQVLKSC
# H9c2 protect: myocardial damage modulation in H9c2 cells | AID 588492 | protection from H2O2 cell death, % at 20 µM | H9c2 cardiomyocytes, H2O2 injury protection, ATPLite, 2 h | 360,000 tested, 0.63% active;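 active = compounds giving at least 50% protection of heart cells from peroxide-induced death in the single-dose screen, raw or plate-pattern-corrected value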;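 note: 0% = DMSO wells with peroxide and 100% = DMSO wells without peroxide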
# PfM18AAP inh: PfM18AAP enzyme inhibition; recombinant PfM18AAP, H-Glu-NHMec fluorogenic cleavage; inhibition, % at 7.35 µM; 290,000 tested, 1.2% active;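 active = inhibition above the campaign mean inhibition over all tested compounds plus 3 SD, cut at about 28% in these data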;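 note: 0% = plate median of test compound wells and 100% = 2 mM ZnCl2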
# Active calls of the source: *; . = no result shown.
SMILES,ALR inh,PfG6PD inh,PHOSPHO1 inh,H9c2 protect,PfM18AAP inh
COc1ccc(N2CCN(C(CNC(=O)C(=O)NCCCn3ccnc3)c3cccnc3)CC2)cc1 (configuration not stated),90*,6,-8,1,3
O=c1[nH]nc(CNc2ccc(OC(F)(F)F)cc2)c2ccccc12,-45,7,16,38,-11
O=[N+]([O-])c1cc(S(=O)(=O)N2CCCCCC2)ccc1F,97*,-4,15,-13,-10
COc1cc(NC(=S)N2CCN(C)CC2)cc(OC)c1,-38,2,13,0,3
Cc1ccc(S(=O)(=O)N2C[C@@H](C)[C@]3(C2)[C@H](O)[C@H](OC(=O)Nc2c(C)noc2C)C[C@H]2C(=O)N(c4ccccc4)C(=O)[C@H]23)cc1,.,6,.,1,.
S=C(N=Nc1ccccc1)NNc1ccccc1,99*,21,-9,-26,2
CCOC(=O)N1CCN(C(=O)CSc2ccc3nnc(-c4ccncc4)n3n2)CC1,-3,-3,-5,32,5
Cc1noc(C)c1S(=O)(=O)NC(=O)C1(C)CCN1C(=O)c1ccc(C2CCCCC2)cc1 (configuration not stated),.,.,.,-2,.
CCN(CC)c1ccc(S(=O)(=O)N2CCCCC2)cc1NC(=O)CN1C(=O)NC2(CCCC2)C1=O,-1,0,.,6,.
CCOc1ccc(NC(=O)CN(C)C(=O)Cc2n[nH]c(=O)c3ccccc23)cc1OCC,.,15,.,59*,.
COc1ccccc1CNC(=O)CCc1nnc2ccc(NCCCN3CCCC3=O)nn12,-3,0,32,5,-3
Cc1ccccc1C(=O)NNC(=S)NC(=O)c1ccccc1,98*,-9,-10,30,21
C#CCOCCOCCOCCNc1nc(N2CCN(C(=O)CCCCCCCCCCNC(=O)[C@H]([C@@H](C)CC)n3cc(CCCCN=C(N)N)nn3)CC2)nc(N2CCN(C(=O)CCCCCCCCCCNC(=O)[C@H](CCCCN)n3cc(C)nn3)CC2)n1,-30,72*,.,.,.
CN(C)C(CNC(=O)c1ccc(C(F)(F)F)cc1)c1ccco1 (configuration not stated),-5,-13,33,1,10
CN(C)c1ccc(/C=C/c2cc[n+](C)cc2)cc1,99*,0,102*,-24,19
CC1=C(C(=O)OCc2ccccc2)C(c2ccc(Cl)cc2)NC(=O)N1CCCC(=O)O (configuration not stated),0,-5,4,.,25
[O-]/[N+](=C/c1ccc(F)cc1)c1ccc(Cl)cc1,17,65*,-7,-9,-2
Cn1c(=O)n(Cc2ccco2)c(=N)c2c3c(sc21)CCC3,76*,1,-13,8,-4
CCCc1ccc(C(O)c2ncc(-c3ccccc3)[nH]2)cc1 (configuration not stated),.,.,.,-4,.
CCn1cc(C2Nc3ccccc3C(=O)N2O)c(C)n1 (configuration not stated),-6,-12,22,1,-12
O=[N+]([O-])C(=C1Nc2ccccc2N1)/C(Cl)=C(/Cl)Br,89*,-9,-5,-4,3
CCOc1ccc(NC(=O)c2ccc3c(=O)n4c(nc3c2)CCCCC4)cc1,3,-4,53,-2,8
CCCn1nc(C(=O)Nc2ccc3c(c2)OCCO3)c2ccccc2c1=O,-3,-2,.,5,.
O=C(O)/C(=C\c1ccc(Cl)cc1)c1ccc(S(=O)(=O)N2CCCC2)s1,98*,-21,.,0,.
COc1cc(CNc2ccc3[nH]c(=O)[nH]c3c2)cc(Br)c1OCc1ccc(F)cc1,19,17,11,-1,-9
SMILES,ALR inh,PfG6PD inh,PHOSPHO1 inh,H9c2 protect,PfM18AAP inh
O=C(COC(=O)CSc1ccc2ccccc2c1)NC1CCCC1,100*,3,-1,3,-1
C=CCn1c(=S)[nH]c2sccc2c1=O,98*,-12,36,-5,-6
O=C(OCC(=O)N1CCN(c2ccccc2)CC1)c1ccc(Cl)nc1,97*,2,.,3,.
COCc1c(C(=O)NC2CCCCC2)sc2cccc(F)c12,.,0,.,2,.
O=C(c1ccccc1O)N1CCOCC1,-10,-6,-1,4,-3
COc1cc(/C=N/NC(=O)CCC(=O)Nc2ccc(F)cc2)ccc1O,38,-2,34,3,4
Cc1cccc(C(=O)Nc2ccc(NC(=O)c3cccc(C)c3)cc2)c1,.,-6,.,7,.
CCOC(=O)/C(=N\Nc1ccc(Br)cc1)N1CC(C)OC(C)C1 (configuration not stated),100*,28,-96,0,8
Oc1ccc(/C=N/Nc2ccc(C(F)(F)F)cn2)c(O)c1,22,.,33,41,25
CCCCN(C(=O)COC(=O)c1ccc(C=O)cc1)c1c(N)n(CCC)c(=O)[nH]c1=O,.,-28,.,8,.
COc1ccccc1-c1cc(NC(C)=O)c2ncc(-c3cccc(C(C)=O)c3)n2c1,.,.,.,52*,.
CCN(CC)CCn1c2c(c(SCC(=O)Nc3ccc(C)c(F)c3)nc1=O)CCCC2,97*,9,.,4,.
CCn1c(SCc2nc3ccccc3[nH]2)nnc1-c1ccc(OC)cc1,-16,20,78*,3,-8
COc1cccc(-c2nc(CS(=O)CC(=O)O)c(C)o2)c1 (configuration not stated),99*,-27,15,8,-2
CC(C)(C)c1csc(NC(=O)CSC2=NCCS2)n1,99*,9,14,-11,7
COC(=O)CSc1nc2sc3c(c2c(=O)n1-c1ccccc1)CCN(C)C3,100*,-6,25,14,0
Cc1cccc(NC(=S)Nc2ccc(N3CCOCC3)cc2)c1C,99*,5,-2,-1,3
Clc1ccc(N/N=C/c2ccncc2)cc1Cl,98*,19,-11,-18,-6
COC(=O)Nc1ccc(S(=O)(=O)NNC(=O)c2c(O)c3ccccc3n(C)c2=O)cc1,5,11,34,7,10
Cc1cc2occ(CC(=O)N(C)CC(=O)Nc3ccccc3C(F)(F)F)c2cc1C,.,14,.,-12,.
CCC(=O)Nc1nc(-c2ccc3c(c2)OCCO3)cs1,86*,21,-10,-16,3
N#CCCN=C(NS(=O)(=O)c1ccccc1)c1ccccc1,.,-3,28,2,4
COc1ccc(N(C(=O)c2cnccn2)C(C(=O)NC2CCCCC2)c2ccccc2)cc1 (configuration not stated),6,1,32,2,5
Cc1cc(C)cc(OCC(=O)Nc2cccc(-c3nc4ncccc4o3)c2)c1,-8,19,0,102*,2
O=C(CSc1nnc(-c2ccccc2)n1Cc1ccccc1)NNC(=O)c1ccccc1O,24,-46,-10,59*,10
CCn1c(NC(=O)/C=C/c2ccc(F)cc2)nc2ccccc21,.,0,32,74*,-8
CNC(=O)c1sc(N2N=C3/C(=C/c4ccccc4)CCCC3C2c2ccccc2)nc1C (configuration not stated),99*,31,22,-8,-1
